Compounds without any hit were thinned out: in the full panel of roughly 83,000, 20% have a hit.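 Method: cells in 96-well plates; compound added at one concentration; 48 h incubation; percent growth measured; values under 10 scored active.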 Values without a mark were called inactive. Active and inactive are the calls of the source.

Some test systems named below: NCI-H23 lung; NCI-H322M lung; HOP-62 NSCLC; NCI-H460 lung; HOP-92 NSCLC; NCI-H522 lung; A549/ATCC NSCLC; 786-0 renal; COLO 205 colon; DU-145 prostate; K-562 leukemia; MALME-3M melanoma; MDA-MB-231 breast; RXF 393 renal; SF-268 CNS; SF-295 CNS; SF-539 CNS; UACC-257 melanoma; M14 melanoma; HCT-15 colon.
Experiment in all cases: NCI-60 one-dose screen, 48 h (100 = growth as untreated, 0 = no growth, -100 = all killed)
Common to all, as to conditions: 10 µM unless noted

Regarding `COc1ccc(Nc2cc(C)nc(NCc3ccccc3)n2)cc1`, the growth was 56% in the assay with NCI-H23 lung; 61.9% in the assay on NCI-H322M lung; 38.5% in the assay with HOP-62 NSCLC; 11.9% in the assay with NCI-H460 lung; 21.6% in the assay on HOP-92 NSCLC; 19.9% in the assay with NCI-H522 lung. For the same molecule, the growth is 7.95% (active) in the assay on A549/ATCC NSCLC; 34.1% in the assay with 786-0 renal; 3.51% (active) with COLO 205 colon; 45.4% in the assay with DU-145 prostate; 5.22% (active) in the assay on K-562 leukemia; 13.6% in the assay with MALME-3M melanoma. Further, the growth with MDA-MB-231 breast is -18.1% (active); with RXF 393 renal, -16.2% (active); with SF-268 CNS it was 47.8%; with SF-295 CNS, -30.7% (active); in the assay on SF-539 CNS, 47.5%; with UACC-257 melanoma, 46.8%. In addition, the growth in the assay with M14 melanoma was 8.52% (active); in the assay on HCT-15 colon, 26.1%.

For the molecule `CCOC(=O)c1sc(-c2ccc(OS(=O)(=O)c3cccs3)c(C=O)c2)nc1C`, the growth in the assay with NCI-H23 lung was 11.4%; with NCI-H322M lung it was 47.3%; in the assay with HOP-62 NSCLC it was 22.5%; in the assay with NCI-H460 lung, 3.56% (active); with HOP-92 NSCLC, 11.9%; in the assay with NCI-H522 lung, -2.27% (active). The growth was 32.5% in the assay with A549/ATCC NSCLC; 5.71% (active) with 786-0 renal; 79.6% in the assay with COLO 205 colon; 8.94% (active) in the assay with DU-145 prostate; 4.3% (active) with K-562 leukemia; -5.26% (active) in the assay with MALME-3M melanoma. Also, the growth is -16.8% (active) in the assay on MDA-MB-231 breast; 19% with RXF 393 renal; 9.2% (active) in the assay with SF-268 CNS; -8.21% (active) in the assay on SF-295 CNS; -26.2% (active) in the assay with SF-539 CNS; 32.1% with UACC-257 melanoma. In addition, the figures for the growth with M14 melanoma and in the assay with HCT-15 colon were -17.6% (active) and 1.42% (active), respectively.

For `CC(=O)c1ccc2oc(=O)n(Cc3ccc(C#N)cc3)c(=O)c2c1`, the growth in the assay on NCI-H23 lung was 103%; with NCI-H322M lung, 100%; in the assay with HOP-62 NSCLC it was 103%; in the assay on NCI-H460 lung it was 106%; in the assay with HOP-92 NSCLC, 95.2%; in the assay with NCI-H522 lung, 99.5%. In addition, the growth in the assay on A549/ATCC NSCLC is 103%; with 786-0 renal, 103%; in the assay on COLO 205 colon it was 114%; with DU-145 prostate, 111%; with K-562 leukemia it was 117%; with MALME-3M melanoma it was 96.9%. Also, the growth in the assay with MDA-MB-231 breast was 107%; with RXF 393 renal it was 114%; in the assay with SF-268 CNS it was 99.1%; in the assay with SF-295 CNS, 99.1%; in the assay on SF-539 CNS, 96.8%; in the assay on UACC-257 melanoma, 108%. The growth in the assay with M14 melanoma was 108%; in the assay with HCT-15 colon it was 98.9%.

For `O=C(CN1C=NC2C(N3CCOCC3)=NC=NC21)c1cccc2ccccc12` (stereo not given), the growth with NCI-H23 lung was 103%; in the assay on NCI-H322M lung, 98.8%; in the assay on HOP-62 NSCLC it was 99.2%; in the assay with NCI-H460 lung, 103%; with HOP-92 NSCLC, 90.2%; with NCI-H522 lung, 90.2%. In addition, the growth is 90.1% with A549/ATCC NSCLC; 101% in the assay with 786-0 renal; 119% in the assay with COLO 205 colon; 105% in the assay on DU-145 prostate; 107% in the assay with K-562 leukemia; 114% with MALME-3M melanoma. For the same molecule, the growth with MDA-MB-231 breast was 88.1%; with RXF 393 renal, 100%; in the assay with SF-268 CNS, 84.7%; in the assay on SF-295 CNS, 102%; in the assay on SF-539 CNS, 98.9%; with UACC-257 melanoma it was 101%. For the same molecule, the growth in the assay with M14 melanoma was 105%; with HCT-15 colon, 95.8%.

As to `COc1cccc(-c2nn(C)c3sc(C(=O)NCCN4CCN(c5ccccc5F)CC4)cc23)c1`, the growth with NCI-H23 lung is 91.2%; in the assay with NCI-H322M lung, 87.3%; in the assay on HOP-62 NSCLC, 81.4%; with NCI-H460 lung, 57.6%; with HOP-92 NSCLC, 14.9%; with NCI-H522 lung, 60.9%. Also, the growth with A549/ATCC NSCLC is 74.7%; in the assay with 786-0 renal it was 57.6%; with COLO 205 colon it was -78.4% (active); in the assay with DU-145 prostate, 89.4%; in the assay with K-562 leukemia, -35.5% (active); with MALME-3M melanoma it was -87% (active). In addition, the growth is 30.8% in the assay with MDA-MB-231 breast; 41.3% in the assay on RXF 393 renal; 76.9% in the assay with SF-268 CNS; -55.6% (active) in the assay on SF-295 CNS; 56.4% in the assay with SF-539 CNS; -67.3% (active) in the assay on UACC-257 melanoma. Besides, the growth in the assay with M14 melanoma is -90.1% (active); in the assay on HCT-15 colon, 29.3%.

For `O=C(Nc1ccc(I)cc1F)c1cc(Br)ccc1O`, the growth in the assay with NCI-H23 lung is 3.44% (active); in the assay with NCI-H322M lung, 7.16% (active); in the assay on HOP-62 NSCLC, -5.03% (active); in the assay with NCI-H460 lung, 2.62% (active); with HOP-92 NSCLC, -10.8% (active); in the assay on NCI-H522 lung it was -7.93% (active). Moreover, the growth is 7.17% (active) with A549/ATCC NSCLC; 1.97% (active) with 786-0 renal; 46.9% in the assay on COLO 205 colon; 14.2% in the assay on DU-145 prostate; 8.5% (active) in the assay on K-562 leukemia; -27.4% (active) in the assay on MALME-3M melanoma. Further, the growth in the assay with MDA-MB-231 breast is -21.2% (active); with RXF 393 renal, 2.4% (active); in the assay on SF-268 CNS, 7.21% (active); in the assay with SF-295 CNS, -64.9% (active); in the assay on SF-539 CNS it was 0.872% (active); in the assay with UACC-257 melanoma, -18.2% (active). Moreover, the growth in the assay with M14 melanoma was -10.4% (active); in the assay on HCT-15 colon, 0.459% (active).

Take `CC[C@]1(O)C[C@@H]2CN(CCc3c([nH]c4ccccc34)[C@@](C(=O)OC)(c3cc4c(cc3OC)N(C)[C@H]3[C@@](O)(C(=O)OC)[C@H](OC(=O)CCCBr)[C@]5(CC)C=CCN6CC[C@]43[C@@H]65)C2)C1`: the growth in the assay on NCI-H23 lung was 33.1%; in the assay on NCI-H322M lung, 38.7%; with HOP-62 NSCLC, 29.2%; in the assay on NCI-H460 lung, 5.85% (active); in the assay with HOP-92 NSCLC, -0.264% (active); in the assay on NCI-H522 lung, -27% (active). The growth in the assay on A549/ATCC NSCLC was 15.2%; with 786-0 renal it was 10.4%; in the assay on COLO 205 colon, -53.2% (active); in the assay on DU-145 prostate, 5.82% (active); in the assay with K-562 leukemia it was 8.93% (active); with MALME-3M melanoma, 39.4%. For the same molecule, the growth in the assay with MDA-MB-231 breast was -16.5% (active); with RXF 393 renal, 34.2%; with SF-268 CNS, 21.2%; with SF-295 CNS, 8.8% (active); in the assay on SF-539 CNS, -10.4% (active); with UACC-257 melanoma, 62%. The growth in the assay with M14 melanoma is -11% (active); in the assay with HCT-15 colon, 10.5%.

The values above are taken from PubChem BioAssay (NCI).
